Source: PubChem BioAssay (several laboratories)
ERa SRC1 inh: blocks coactivator binding to human estrogen receptor alpha. P03372. TR-FRET ER-alpha LBD / SRC-1 peptide, estradiol-bound. inhibition, % at 25.6 µM. 1.7% of 86,000 active; in the data active means inhibition above about 50%;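 further: 0% = receptor plus peptide control and 100% = peptide only without receptor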
EphB4 antag: blocks human EphB4 binding to ephrin-B2. EphB4 LBD / TNYL-RAW-Alexa532 peptide, fluorescence polarization. inhibition, % at 7 µM. 0.15% of 97,000 active. P54760;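 active means inhibition above the screen-wide mean inhibition plus 3 SD, cut at about 15% in these data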;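 further: 0% = DMSO wells and 100% = excess unlabeled TNYL-RAW peptide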
ERa SRC1 pot: ER-alpha (human) coactivator binding potentiation | P03372 | TR-FRET ERalpha-LBD/SRC-Cy5 coactivator binding, 2 h; 100 = basal binding, no effect | coactivator binding (% of control), % at 25.6 µM | 1.3% of 86,000 active; in the data active means activity above about 200%;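 further: binding measured in presence of low estradiol as agonist stimulus; 0% = peptide alone without receptor and 100% = receptor with peptide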
ERb SRC1 inh: ER-beta (human) coactivator binding inhibition; Q92731; TR-FRET ER-beta LBD / SRC1-Cy5 peptide binding; receptor agonist-loaded with 1 µM estradiol; inhibition, % at 25.6 µM; 1.3% of 86,000 active;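 active means compounds whose percent inhibition of the receptor-coactivator binding signal exceeds about 50% in the single-dose screen, limit read from the data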;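 further: 0% = receptor plus peptide wells without compound and 100% = peptide-only wells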
* = called active by the depositor; [ ] = remark or other dose. This is a sample that favours compounds with a hit; in the whole collection about 2.8% have one here.

Results for COc1ccc(C)cc1-n1nnnc1SCC(=O)c1ccc2c(c1)OCCO2 ?
ERa SRC1 inh: 10; EphB4 antag: 1; ERa SRC1 pot: 233*; ERb SRC1 inh: 25

How did O=C(Nc1cccc(C(F)(F)F)c1)N(Cc1ccc(Cl)cc1)CC(O)C(F)(F)F (stereo not given) do in these assays?
EphB4 antag: 6

What do the screens show for `Cc1ccccc1Nc1nnc(SCC(=O)NCc2ccco2)s1`?
ERa SRC1 inh: 85*[fluorescence artefact?]; EphB4 antag: 6; ERa SRC1 pot: 51; ERb SRC1 inh: 54*

How did CCOc1ccc(S(=O)(=O)N(C)CCO)cc1-c1nc2c(C(C)(C)C)nn(C)c2c(=O)[nH]1 do in these assays?
ERa SRC1 inh: 3; EphB4 antag: -2; ERa SRC1 pot: 96; ERb SRC1 inh: 4

What do the screens show for `Cc1ccc(-c2nc(S(=O)(=O)c3ccc(F)cc3)c(SCC(=O)NCC3CCCO3)o2)cc1` (stereo not given)?
ERa SRC1 inh: 67*[fluorescence artefact?]; EphB4 antag: -3; ERa SRC1 pot: 107; ERb SRC1 inh: 25

Results for Cn1c(-n2c(CCCN3C(=O)c4ccccc4C3=O)nc3ccccc3c2=O)nc2ccccc21 ?
ERa SRC1 inh: -13; EphB4 antag: -5; ERa SRC1 pot: 93; ERb SRC1 inh: 4

Results for CC(=O)Nc1sc(NC(=O)c2ccccc2)nc1-c1cccs1 ?
ERa SRC1 inh: -12; ERa SRC1 pot: 136; ERb SRC1 inh: 4

Results for Cc1nc(SCC(=O)N2c3ccccc3Sc3ccccc32)n[nH]1 ?
ERa SRC1 inh: -4; EphB4 antag: -3; ERa SRC1 pot: 97; ERb SRC1 inh: 0

What do the screens show for `O=C(NCc1ccco1)C1Cc2ccccc2CN1S(=O)(=O)c1ccccc1F` (stereo not given)?
ERa SRC1 inh: 49; EphB4 antag: -7; ERa SRC1 pot: 202*[fluorescence artefact?]; ERb SRC1 inh: 40

Results for CCC(=O)Nc1c(C#N)c2nc3ccccc3nc2n1C1CCCCC1 ?
ERa SRC1 inh: 65*[fluorescence artefact?]; EphB4 antag: -2; ERa SRC1 pot: 101; ERb SRC1 inh: 34

How did Nc1c(S(=O)(=O)c2ccccc2)c2nc3ccccc3nc2n1/N=C/c1ccco1 do in these assays?
ERa SRC1 inh: 32; EphB4 antag: 1; ERa SRC1 pot: 61; ERb SRC1 inh: 48

Results for COc1ccc(-c2nnc(SCC(=O)NCc3ccco3)o2)cc1 ?
ERa SRC1 inh: 22; EphB4 antag: 5; ERa SRC1 pot: 69; ERb SRC1 inh: 20

What do the screens show for `O=C(CSc1nnnn1-c1ccccc1)Nc1nsc(-c2ccc(Cl)cc2)n1`?
ERa SRC1 inh: 73*; ERa SRC1 pot: 141; ERb SRC1 inh: 39

How did CCOC(=O)c1c(C)[nH]c(C(=O)CSc2nnnn2-c2ccccc2)c1C do in these assays?
ERa SRC1 inh: 58*[fluorescence artefact?]; ERa SRC1 pot: 205*[fluorescence artefact?]; ERb SRC1 inh: 58*[fluorescence artefact?]

What do the screens show for `CCOC(=O)CN(C(=O)CSc1nnc(CNc2ccc(F)cc2)n1CC)c1ccc(F)cc1`?
ERa SRC1 inh: -3; EphB4 antag: 2; ERa SRC1 pot: 223*; ERb SRC1 inh: -8

Results for Cc1cccc(OCc2nnc(SCC(=O)Nc3ccc(C)c(C)c3)o2)c1 ?
ERa SRC1 inh: -19; EphB4 antag: 3; ERa SRC1 pot: 230*; ERb SRC1 inh: 3

What do the screens show for `C=CCNC(=S)N/N=C(\C)c1ccccn1`?
ERa SRC1 inh: -1; EphB4 antag: 13; ERa SRC1 pot: 98; ERb SRC1 inh: -13

What do the screens show for `O=C(O)c1cc(S(=O)(=O)NCC2CCCO2)ccc1Cl` (stereo not given)?
ERa SRC1 inh: 3; EphB4 antag: -1; ERa SRC1 pot: 110; ERb SRC1 inh: -7

How did Cc1ccc(F)cc1NC(=O)c1cccc2nccnc12 do in these assays?
ERa SRC1 inh: 2; EphB4 antag: -1; ERa SRC1 pot: 370*; ERb SRC1 inh: -21

How did CCN1CCC(C(N)=O)CC1 do in these assays?
ERa SRC1 inh: 3; EphB4 antag: -2; ERa SRC1 pot: 105; ERb SRC1 inh: 51*

Results for COC(=O)Cn1c(=NC(=O)C2CC2)sc2c(C)cc(C)cc21 ?
ERa SRC1 inh: 55*[fluorescence artefact?]; EphB4 antag: -3; ERa SRC1 pot: 134; ERb SRC1 inh: -6

What do the screens show for `Cc1nn(C)c(C)c1S(=O)(=O)N1CCC(C(=O)NC2CCCCCC2)CC1`?
ERa SRC1 inh: 1; ERa SRC1 pot: 127; ERb SRC1 inh: 1

How did CN(C)S(=O)(=O)c1ccc2c(c1)c(=O)c(C(=O)NCCCN1CCCCCC1)cn2C do in these assays?
ERa SRC1 inh: 62*[fluorescence artefact?]; EphB4 antag: 3; ERa SRC1 pot: 92; ERb SRC1 inh: 9

Results for O=C(Nc1cc2c(cc1Cl)OCCCO2)c1ccccc1 ?
EphB4 antag: 5

What do the screens show for `CCCC(=O)NCc1ccc2c(c1)cc(C)n2C`?
ERa SRC1 inh: -52; EphB4 antag: -10; ERa SRC1 pot: 84; ERb SRC1 inh: -5

Results for CC(C)CN(C(=O)c1nn(C)c(=O)c2ccccc12)c1nc2ccccc2s1 ?
ERa SRC1 inh: 5; EphB4 antag: 5; ERa SRC1 pot: 82; ERb SRC1 inh: 47

Results for O=C(Cn1c(NCCO)nc2ccccc21)NCCc1ccc(F)cc1 ?
ERa SRC1 inh: -3; EphB4 antag: 4; ERa SRC1 pot: 103; ERb SRC1 inh: 4

Results for N#Cc1c(-c2ccccc2)c(-c2ccccc2)nn(CC(=O)NNC(=O)Nc2ccc(Cl)c(Cl)c2)c1=O ?
EphB4 antag: -7

How did CCOc1ccc(C2NC(=O)NC(C)=C2C(=O)OC)cc1C (stereo not given) do in these assays?
ERa SRC1 inh: -12; EphB4 antag: 0; ERa SRC1 pot: 96; ERb SRC1 inh: -7

How did Cn1cc(C(=O)NC2CCCCCC2)c(=O)c2cc(S(=O)(=O)N3CCCC3)ccc21 do in these assays?
ERa SRC1 inh: 65*; ERa SRC1 pot: 232*[fluorescence artefact?]; ERb SRC1 inh: 5

How did COc1ccc(CC(=O)Nc2c3c(nn2-c2cccc(Cl)c2)CS(=O)(=O)C3)cc1 do in these assays?
ERa SRC1 inh: 0; EphB4 antag: 2; ERa SRC1 pot: 93; ERb SRC1 inh: -7

What do the screens show for `Cc1cc2ccccc2n1CCNC(=O)Cc1ccccc1`?
ERa SRC1 inh: 3; EphB4 antag: -2; ERa SRC1 pot: 65; ERb SRC1 inh: 1

How did CCN1C(=O)/C(=C2/Sc3ccc(OC)cc3N2C)SC1=Nc1cccc(O)c1 do in these assays?
ERa SRC1 inh: 66*; EphB4 antag: -2; ERa SRC1 pot: 152; ERb SRC1 inh: 64*

What do the screens show for `Cc1ccc2nc(Nc3nc(=O)c4ccccc4n3C)nc(C)c2c1`?
ERa SRC1 inh: 60*; ERa SRC1 pot: 71; ERb SRC1 inh: 43

How did Cc1ccc(NCN2C(=O)C3C4C=CC(C4)C3C2=O)cc1 (stereo not given) do in these assays?
ERa SRC1 inh: -5; EphB4 antag: -5; ERa SRC1 pot: 127; ERb SRC1 inh: 0

Results for COc1ccc(-n2nnnc2SCC(=O)Nc2ccc3c(c2)OCCO3)cc1OC ?
ERa SRC1 inh: 36; EphB4 antag: 3; ERa SRC1 pot: 210*; ERb SRC1 inh: 24

What do the screens show for `O=C(COC(=O)COc1ccc(Nc2ccccc2)cc1)NCc1ccco1`?
ERa SRC1 inh: 30; EphB4 antag: 5; ERa SRC1 pot: 69; ERb SRC1 inh: 52*[fluorescence artefact?]

What do the screens show for `O=C(CCCn1c(=S)[nH]c2cc3c(cc2c1=O)OCO3)N1CCc2ccccc2C1`?
ERa SRC1 inh: 20; EphB4 antag: 8; ERa SRC1 pot: 125; ERb SRC1 inh: 51*

How did COC(=O)c1ccc(CSc2nnc(SCc3ccc(C(=O)OC)o3)s2)o1 do in these assays?
ERa SRC1 inh: 20; EphB4 antag: -6; ERa SRC1 pot: 119; ERb SRC1 inh: 24
